Hits are enriched below; roughly 8% of the tested compounds scored in any of these assays.
SW480 rereplic – induces DNA re-replication in SW480 colon adenocarcinoma cells; Potency, µM (titrated, usually from 46.1 µM), usual class: activators; SW480 DNA re-replication, Hoechst DNA content imaging, 48 h; 340,000 compounds, 1.8% hits; further: nearly all actives have a fitted effect of over 55% in size
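Quantitative HTS format with DMSO vehicle controls; 48 hr drug incubation at 37 C, then 40 min Hoechst staining and scanning imager measurement at 405 nm excitation.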
KB-V1 MDR tox – kills drug-selected multidrug resistant KB-V1 cells; Potency, µM (titrated, usually from 46.1 µM), hits mostly cytotoxic; KB-V1 MDR cells viability, CellTiter-Glo, 72 h; 400,000 compounds, 3.4% hits; further: nearly all actives have a fitted effect of over 60% in size
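Readout: CellTiter-Glo luminescence, 10 min after addition. Cells: KB-V1 MDR subline, 72 h at 37 degrees C with compound. Analysis: corrected, normalized data fitted to concentration-effect curves.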
HT1080 IDH1KD tx – kills HT-1080 cells with IDH1 knockdown. Potency, µM (top dose mostly 46.1 µM), actives largely listed as cytotoxic. 360,000 compounds, 2% hits. HT-1080 IDH1 knockdown viability, ATP luminescence, 48 h
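Luminescent ATP read-out (CellTiter-Glo, 10 min at room temperature) after 48 h compound exposure at 37 °C gave viability of IDH1-knockdown HT-1080 cells. Activity was normalised to DMSO and cell-free wells, then fitted as concentration-response curves.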
HT1080-NT tox – kills 2HG-producing HT-1080-NT fibrosarcoma cells. HT-1080-NT fibrosarcoma viability, CellTiter-Glo ATP luminescence, 48 h. Potency, µM (doses to about 46.1 µM), usual class: cytotoxic. 360,000 compounds, 1.6% hits. AID 686970;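 further: NT is the 2HG producing partner of a matched IDH1 knockdown line; nearly all actives have a fitted effect of over 55% in size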
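Viability of the 2HG-overproducing fibrosarcoma line after 48 hours of compound exposure at 37 degrees C was determined by luminescence with CellTiter-Glo, and concentration-effect curves were then fitted and categorized.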
MCF10A rerep – DNA re-replication induction in MCF 10a cells | MCF 10A DNA re-replication, Hoechst nuclear intensity, 48 h | Potency, µM (titrated, usually from 46.1 µM), usual class: activators | 350,000 compounds, 2.9% hits; further: nearly all actives have a fitted effect of over 50% in size
KB-3-1 cytotox – kills parental KB-3-1 adenocarcinoma cells. AID 1347075. Potency, µM (titrated, usually from 46.1 µM), hits mostly cytotoxic. KB-3-1 viability, CellTiter-Glo ATP luminescence, 72 h. 400,000 compounds, 1.4% hits; further: nearly all actives have a fitted effect of over 60% in size
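Cells are dispensed, compounds pinned in, plates held at 37 °C for 72 h, then CellTiter-Glo is added and luminescence read after 10 minutes. Cell line: parental KB-3-1 in phenol-red-free DMEM, 10% FBS.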
A number is an active result; - = inactive; ? = inconclusive; . = no result shown; ! = not confirmed by another sample; [ ] = dose if it differs, or a comment. The call rests on the fitted dose curve; in most records, active means well fitted curve in the direction sought with a large enough effect; inconclusive means small, poorly fitted or top-dose-only effect, or another doubt; inactive means no such curve, though single readings can be large; an effect the other way counts as inactive or inconclusive.

SMILES | SW480 rereplic | KB-V1 MDR tox | HT1080 IDH1KD tx | HT1080-NT tox | MCF10A rerep | KB-3-1 cytotox
COc1cc(-c2coc3c(C(=O)NCc4ccccc4)cccc23)ccc1O | . | - | ? | 18.4µM | . | -
COCCn1c(-c2cccs2)nc2nc3ccccc3nc21 | 7.3µM | - | - | - | ? | -
CCC(=O)c1ccccc1OCCSc1nc(C)cc(=O)[nH]1 | - | 15µM | - | - | - | -
CC(C)N(C(=O)c1ccc2nc(-c3ccccc3)c(-c3ccccc3)nc2c1)C(C)C | - | 23µM | - | - | ? | ?
O=C(Nc1cccc(-c2csc(Nc3ccc(Cl)cc3)n2)c1)c1cccc(C(F)(F)F)c1 | - | - | ? | ? | 4.11µM | ?
NC(Cc1ccc(C(F)(F)F)cc1)c1csc(NC(=O)Nc2ccccc2Cc2ccccc2)n1 (stereo not drawn) | . | ? | 23µM | 8.2µM | . | ?
CS(=O)(=O)N(CC(=O)NCc1ccccc1Cl)C1CCCCC1 | 20.6µM | ? | - | - | - | -
COc1ccc(N2CCN(C(=O)c3ccc(CS(=O)c4cccc(C)c4)o3)CC2)cc1 (stereo not drawn) | 5.8µM | - | ? | ? | ? | ?
CCOc1ccc(S(=O)(=O)NCCc2c(C)[nH]c3c(Cl)cccc23)cc1C | . | - | . | . | . | -
CC(=O)c1ccc(N2CCN(C(=O)NCc3noc4ccc(C)cc34)CC2)cc1 | . | ? | . | . | . | -
CN(C)c1ccccc1C(=O)c1ccccc1N(C)C | 8.2µM | ? | 4.61µM | ? | 4.11µM | 4.61µM
O=S(=O)(c1ccccc1Cl)N1CCN(c2nc(-c3ccccc3)nc3ccccc23)CC1 | . | ? | . | . | . | -
CCCn1c(=N)c(C(=O)NC2CCCC2)cc2c(=O)n3cccc(C)c3nc21 | 6.5µM | ? | - | - | 2.9µM | -
O=C(CCc1nc(-c2ccccc2F)no1)Nc1ccc(Oc2ccccc2)cc1 | ? | ? | 16.4µM | 14.6µM | ? | ?
COc1cc(C=O)ccc1OCc1ccncc1 | - | - | - | - | - | -
O=C(O)CC(Cc1ccccc1)c1ccc2c(c1)OCO2 (stereo not drawn) | - | ? | - | - | - | ?
CC(NC(=O)Cn1ccc2cc(S(=O)(=O)N3CCCCCC3)ccc21)c1ccccc1 (stereo not drawn) | . | - | . | . | . | -
CCCCCOc1ccc(Br)cc1/C(C)=N/NC1=NCCN1 | 3.3µM | ? | 5.2µM | 6.5µM | 3.3µM | ?
CN(C)/C=C/C(=O)/C=C/c1cn(-c2ncc(C(F)(F)F)cc2Cl)c2ccccc12 | ? | ? | ? | ? | 3.7µM | ?
COc1ccc2c(c1)cc1c(=O)n(CC(=O)NCCc3ccccc3)nc(C)n12 | . | - | . | . | . | -
COc1ccccc1-c1cc(C(=O)Nc2cc(C)nn2-c2ccccc2)no1 | - | 6.5µM | 3.2µM | ? | 1.3µM | 5.2µM
COc1ccc(NC(=O)Nc2ccccc2SC)cc1 | - | - | - | - | - | -
COc1ccc(C)cc1NC(=O)C(=O)NCCc1sc(-c2ccc(Cl)cc2)nc1C | . | - | . | . | . | -
CC1Sc2n(c3ccccc3[n+]2C)N=C1c1ccccc1 (stereo not drawn) | - | - | 7.31µM | - | - | 7.31µM
C=CCc1c(C)nc(SC)nc1Nc1ccc(C(=O)O)cc1 | - | 20.6µM | ? | - | ? | ?
SMILES | SW480 rereplic | KB-V1 MDR tox | HT1080 IDH1KD tx | HT1080-NT tox | MCF10A rerep | KB-3-1 cytotox
COc1cc(NC(=O)c2cccnc2Sc2ccc(Cl)cc2)cc(OC)c1OC | - | 5.2µM | - | - | - | -
COc1ccccc1NC(=O)c1nn(C)c2c1CS(=O)(=O)c1ccccc1-2 | . | - | . | . | . | -
COCc1nnc(NC(=O)CCS(=O)(=O)c2ccccc2)s1 | 14.6µM | - | ? | ? | ? | -
Cc1ccc(S(=O)(=O)N2CCN(CC(=O)N/N=C\c3ccc(Cl)c([N+](=O)[O-])c3)CC2)cc1 | . | - | - | - | - | -
COc1ccc(C2c3c(ncn(CCCO)c3=N)Oc3ccc4ccccc4c32)cc1OC (stereo not drawn) | ? | - | 23.1µM | ? | ? | ?
CCOC(=O)c1c(C)c(-c2ccccc2)n(CC(=O)NCc2cccc(OC)c2)c1C | . | - | . | . | . | -
CCN(c1ccccc1)c1nc(N)nc(C#N)n1 | . | - | . | . | . | -
Cc1ccc(OCC(O)Cn2c3ccccc3c3ccccc32)cc1 (stereo not drawn) | ? | ? | ? | ? | - | -
CC(C)=CCCC(C)CCO (stereo not drawn) | - | - | - | - | - | -
Cc1nc2sc(C(=O)Nc3ccc(F)cc3)c(N)c2c(-c2ccc(Br)cc2)c1C(=O)Nc1ccc(Cl)cc1 | . | ? | . | . | . | -
Cc1cc2c(cc1NS(=O)(=O)c1cccc(C#N)c1)n(C)c(=O)c(=O)n2C | . | - | . | . | . | -
Cn1cc(-c2cnc3c(NC=O)cc(-c4cccc(C(F)(F)F)c4)cn23)cn1 | . | 21µM | ? | - | . | ?
CCN(CC)c1ccc(NC(=O)Cn2nc(C)n3cccc3c2=O)c(C)c1 | . | - | . | . | . | -
COC(=O)C(C)N1C(=O)S/C(=C/c2cc(C)n(C(C)C)c2C)C1=O (stereo not drawn) | - | 4.1µM | - | - | - | ?
COc1ccc(C(CNC(=O)c2cccc(NC(=O)c3cccs3)c2)N2CCCC2)cc1 (stereo not drawn) | - | 21µM | - | - | - | -
CS(=O)(=O)N(CC(=O)Nc1ccc2c(c1)OCO2)c1ccc(Cl)cc1 | - | 23µM | - | - | - | -
Cc1ccc(C)c(NC(=O)Cn2c(SCC(=O)NCc3ccccc3)nc3ccccc32)c1 | . | - | . | . | . | -
CCOC(=O)C1CCN(Cc2ccc(OC)c(C)c2OC)CC1 | - | ? | - | - | - | -
Cc1cc(NCCCn2ccnc2)n2nc(-c3ccc(Cl)cc3)cc2n1 | - | - | - | - | - | -
Cc1nn(-c2ccccc2)c(N2CCCC2)c1/C=N/NC(=O)c1ccccc1O | - | - | ? | - | ? | -
CCCC(=O)N(CCN(C(=O)CCC)c1ccccc1)c1ccccc1 | - | 10µM | - | - | - | -
Cc1ccc(-n2c(=O)[nH]c3c(C(N)=O)nc(C(C)C)nc32)cc1 | ? | - | - | - | - | -
Cc1ccc(N2CCN(C(=O)Cn3ncc4c([nH]c5ccc(C)cc54)c3=O)CC2)c(C)c1 | . | - | . | . | . | -
N#Cc1ccccc1NC(=O)C(=O)NCC(c1cccnc1)N1CCN(c2ccccc2)CC1 (stereo not drawn) | . | - | . | . | . | -
Cc1ccn2c(=O)c(C(=O)NCCc3ccccc3)c(O)nc2c1 | . | ? | . | . | . | -
COc1ccccc1-c1nnc2n1N=C(c1ccc(O)c(O)c1)CS2 | ? | ? | ? | 0.21µM | ? | ?
